The values below come from PubChem BioAssay (NCATS).

Test [1] has as its target DNA repair nuclease/redox regulator APEX1 (Homo sapiens) (UniProt P27695). In words: qHTS Validation Assay for Inhibitors of the Human Apurinic/apyrimidinic Endonuclease 1 (APE1) (AID 1705;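 also: TAMRA fluorescence gain over two minutes as APE1 cuts a quenched THF abasic duplex; series mostly up to about 57 µM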). The essentials: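 Substrate: 50 nM final fluorophore/quencher THF-abasic duplex. Enzyme preincubated with compounds 15 min, RT. Progress derived from fluorescence difference, third minus first kinetic read.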
(In general: qHTS replaces the single test concentration by a dilution series.)

The nature of test [2]: Counterscreen for APE1 Inhibitors: Fluorescent Dye Displacement Validation Assay (AID 1707). The method, boiled down: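 Thiazole Orange displacement from dsDNA: 250 nM ThO with 50 nM TAMRA-labelled abasic-site (tetrahydrofuran) duplex in 50 mM Tris-HCl pH7.5, 50mM NaCl, 2 mM MgCl2, 0.01% Tween-20. Loss of endpoint fluorescence (ex 480 nm, em 540 nm) flags DNA binders.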
Test [3] addresses Endonuclease 4 (Escherichia coli (strain K12)) (UniProt P0A6C1). In words: Counterscreen for APE1 Inhibitors: qHTS Validation Assay for Inhibitors of Endonuclease IV (AID 1708). The method, boiled down:
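Cleavage of a quenched abasic-site DNA duplex (50 nM, 5'-TAMRA, 3'-BHQ-2) by 2 nM enzyme is followed as fluorescence increase. Compounds are preincubated with enzyme 15 min at room temperature before substrate addition.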

Test [4] can be described thus: qHTS for differential inhibitors of proliferation of Plasmodium falciparum line D10 (AID 1877).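 Also: parasites grown with compound for 72 h before DNA staining.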 Also: potency is read from the fitted curve at half-maximal effect.
Test [5] can be described thus: qHTS for differential inhibitors of proliferation of Plasmodium falciparum line Dd2 (AID 1882). Also: nearly all actives have a fitted effect of over 65% in size. Also: potency is read from the fitted curve at half-maximal effect. Particulars: Potency: Plasmodium falciparum Dd2 proliferation inhibition. The essentials:
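SYBR Green I DNA fluorescence read-out, ex 485/em 535 nm. Signals were normalized to 0.29 uM artemisinin and DMSO wells, then corrected using vehicle-only plates flanking each stack. Parasite growth ran 72 h in erythrocytes before lysis.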

Test [6] is described as follows: qHTS for differential inhibitors of proliferation of Plasmodium falciparum line W2 (AID 1883).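 Also: parasites grown with compound for 72 h before lysis and staining.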 Also: potency is read from the fitted curve at half-maximal effect. Conditions: Potency: Plasmodium falciparum W2 proliferation inhibition.
Test [7] can be described thus: qHTS for differential inhibitors of proliferation of Plasmodium falciparum line HB3 (AID 1886).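 Also: parasites grown with compound for 72 h before SYBR Green readout.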 Also: potency is read from the fitted curve at half-maximal effect. Particulars: Potency: Plasmodium falciparum HB3 proliferation inhibition.
Test [8] in a line: qHTS Assay for Modulators of Human Peripheral Myelin Protein 22 (PMP22) Expression/Activity (AID 1967; active = well fitted curve in the direction sought with a large enough effect in the signal ratio; the % refers to the signal ratio). The essentials:
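Engineered MSC80 cells, Pmp22-promoter green and EF-alpha red luciferase reporters; 24h compound treatment at 37 °C. Concentration-response fits on green, red and ratio signals, each overlap-corrected, with %Activity normalized to untreated wells.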

Test [9] deals with ATP-dependent DNA helicase Q1 (Homo sapiens) (UniProt P46063). In words: qHTS Validation Assay for Inhibitors of RecQ-Like Dna Helicase 1 (RECQ1) (AID 2353). The essentials: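 50 nM RECQ1T1 preincubated 15 min with compound in Tris pH 8.0 buffer with MgCl2, DTT, Tween-20 and 2.5 ug/ml poly(dI-dC); started with 200 nM TAMRA/BHQ-2 forked duplex and 2 mM ATP. Unwinding read as fluorescence (525/598 nm), two reads 2 h apart.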
Sequence of ATP-dependent DNA helicase Q1 (Homo sapiens) (P46063 whole entry, looked up): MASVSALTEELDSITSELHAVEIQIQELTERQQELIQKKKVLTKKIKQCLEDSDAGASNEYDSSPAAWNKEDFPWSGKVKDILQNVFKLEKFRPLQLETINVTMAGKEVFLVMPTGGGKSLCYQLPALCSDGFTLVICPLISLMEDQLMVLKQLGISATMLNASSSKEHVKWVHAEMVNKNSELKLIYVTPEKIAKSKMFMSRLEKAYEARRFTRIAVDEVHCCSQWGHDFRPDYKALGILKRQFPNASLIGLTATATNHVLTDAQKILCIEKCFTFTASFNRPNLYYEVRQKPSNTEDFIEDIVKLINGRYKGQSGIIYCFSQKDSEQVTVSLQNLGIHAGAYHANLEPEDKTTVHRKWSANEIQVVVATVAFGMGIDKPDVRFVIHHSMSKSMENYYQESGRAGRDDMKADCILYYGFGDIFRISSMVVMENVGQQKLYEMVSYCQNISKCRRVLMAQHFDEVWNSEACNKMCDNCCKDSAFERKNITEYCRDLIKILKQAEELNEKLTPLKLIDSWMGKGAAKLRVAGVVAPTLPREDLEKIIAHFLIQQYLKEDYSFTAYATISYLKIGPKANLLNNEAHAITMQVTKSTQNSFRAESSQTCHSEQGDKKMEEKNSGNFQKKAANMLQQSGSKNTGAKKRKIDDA

A short description of test [10]: Cytometric Cell-Based qHTS for Inhibitors of the mTORC1 Signaling Pathway in MEF (Tsc2-/-, p53-/-) Cells (AID 2660).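 Also: percent of cells above a phospho-rpS6 to PI ratio cutoff in each well; series mostly up to about 38 µM.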 The essentials:
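Readout: Alexa-488 phospho-rpS6 (Ser235/236) intensity divided by PI intensity, thresholded against 7.5 nM rapamycin wells and reported as % positive cells. PI cell count served as the viability measure. Compound exposure was 24 hrs at 37 degree Celsius.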

Test [11] in a line: High Content Imaging Cell-Based qHTS for Inhibitors of the mTORC1 Signaling Pathway in MEF (Tsc2-/-, p53-/-) Cells (AID 2666). The essentials: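 Phospho-rpS6 (Ser235/236) immunofluorescence, normalized and scored as % positive cells using rapamycin and DMSO controls, was read in empty-vector Tsc2-/-, p53-/- MEFs after 24 h compound exposure at 37 C; propidium iodide counted cells.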

A short description of test [12]: qHTS for differential inhibitors of proliferation of Plasmodium falciparum line 7G8 (AID 1815).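 Also: parasite growth measured after three days of incubation.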 Also: potency is read from the fitted curve at half-maximal effect.
A short description of test [13]: qHTS for differential inhibitors of proliferation of Plasmodium falciparum line GB4 (AID 1816).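 Also: parasite growth measured after 72 h incubation.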 Conditions: Potency: Plasmodium falciparum GB4 proliferation inhibition.
Test [14] is described as follows: qHTS for differential inhibitors of proliferation of Plasmodium falciparum line 3D7 (AID 1876).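 Also: parasite growth measured after three days of culture.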
The nature of test [15]: High Content Imaging Cell-Based qHTS for Inhibitors of the mTORC1 Signaling Pathway in MEF Cells (AID 2667).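 Also: Tsc2-/- p53-/- MEFs stably re-expressing wild-type Tsc2 exposed 24 h; series mostly up to about 38 µM.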 The method, boiled down: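 WT MEFs (Tsc2-/-, p53-/- re-expressing Tsc2), in DMEM + 10% FBS, were treated with compound for 24 h at 37 C. Cells were then fixed and stained for phospho-rpS6 Ser235/236 with propidium iodide as cell count. Values are % positive cells, with thresholds set against rapamycin-treated cells.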

The target in test [16] is Ferritin light chain (Equus caballus) (UniProt P02791). In words: qHTS Validation Assay for Identification of Novel General Anesthetics (AID 2323). Also: series mostly up to about 77 µM. The essentials:
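Normalized fluorescence response, scaled between free 1-AMA and 1-AMA/apoferritin complex, fitted to a four-parameter Hill equation for concentration-effect values. Binding mix: 10 uM horse-spleen apoferritin, 50% saturated 1-AMA in PBS; read 380/535 nm after 10 min.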

The target of test [17] is RecQ-like DNA helicase BLM (Homo sapiens) (UniProt P54132). In words: qHTS Validation Assay for Inhibitors of Bloom's syndrome helicase (BLM) (AID 2364). The essentials:
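50 nM BLM preincubated 15 min at room temperature with compound in pH 8.0 Tris buffer containing 2.5 ug/ml poly(dI-dC); started with 200 nM TAMRA/BHQ-2 forked duplex and 2 mM ATP (final). Unwinding read as TAMRA fluorescence increase, two reads 2 h apart.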

The structures appear in SMILES notation. Inconclusive results are not listed. Calls of active or inactive are those of the source. Unless noted, calls follow the shape of the dose curve; as a rule, active = well fitted curve in the direction sought with a large enough effect; inconclusive = small, poorly fitted or top-dose-only effect, or another doubt; inactive = no such curve, though single readings can be large; an effect the other way counts as inactive or inconclusive.

Sequence of Ferritin light chain (Equus caballus) (P02791 2-175 limits assumed): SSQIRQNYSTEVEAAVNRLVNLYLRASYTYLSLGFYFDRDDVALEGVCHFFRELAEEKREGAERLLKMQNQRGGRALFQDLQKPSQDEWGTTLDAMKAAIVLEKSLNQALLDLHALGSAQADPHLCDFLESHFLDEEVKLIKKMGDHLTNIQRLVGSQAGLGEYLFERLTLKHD
Sequence of DNA repair nuclease/redox regulator APEX1 (Homo sapiens) (P27695 whole entry, looked up): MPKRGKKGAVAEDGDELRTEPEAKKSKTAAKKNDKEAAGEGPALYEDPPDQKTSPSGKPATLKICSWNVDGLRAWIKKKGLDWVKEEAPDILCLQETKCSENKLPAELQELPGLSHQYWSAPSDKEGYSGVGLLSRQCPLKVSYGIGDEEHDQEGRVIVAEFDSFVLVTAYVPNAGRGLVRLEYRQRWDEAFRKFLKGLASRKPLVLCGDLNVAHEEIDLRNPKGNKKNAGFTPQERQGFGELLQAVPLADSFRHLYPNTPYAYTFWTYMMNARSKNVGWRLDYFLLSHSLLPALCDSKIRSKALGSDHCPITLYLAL
Sequence of RecQ-like DNA helicase BLM (Homo sapiens) (P54132 whole entry, looked up): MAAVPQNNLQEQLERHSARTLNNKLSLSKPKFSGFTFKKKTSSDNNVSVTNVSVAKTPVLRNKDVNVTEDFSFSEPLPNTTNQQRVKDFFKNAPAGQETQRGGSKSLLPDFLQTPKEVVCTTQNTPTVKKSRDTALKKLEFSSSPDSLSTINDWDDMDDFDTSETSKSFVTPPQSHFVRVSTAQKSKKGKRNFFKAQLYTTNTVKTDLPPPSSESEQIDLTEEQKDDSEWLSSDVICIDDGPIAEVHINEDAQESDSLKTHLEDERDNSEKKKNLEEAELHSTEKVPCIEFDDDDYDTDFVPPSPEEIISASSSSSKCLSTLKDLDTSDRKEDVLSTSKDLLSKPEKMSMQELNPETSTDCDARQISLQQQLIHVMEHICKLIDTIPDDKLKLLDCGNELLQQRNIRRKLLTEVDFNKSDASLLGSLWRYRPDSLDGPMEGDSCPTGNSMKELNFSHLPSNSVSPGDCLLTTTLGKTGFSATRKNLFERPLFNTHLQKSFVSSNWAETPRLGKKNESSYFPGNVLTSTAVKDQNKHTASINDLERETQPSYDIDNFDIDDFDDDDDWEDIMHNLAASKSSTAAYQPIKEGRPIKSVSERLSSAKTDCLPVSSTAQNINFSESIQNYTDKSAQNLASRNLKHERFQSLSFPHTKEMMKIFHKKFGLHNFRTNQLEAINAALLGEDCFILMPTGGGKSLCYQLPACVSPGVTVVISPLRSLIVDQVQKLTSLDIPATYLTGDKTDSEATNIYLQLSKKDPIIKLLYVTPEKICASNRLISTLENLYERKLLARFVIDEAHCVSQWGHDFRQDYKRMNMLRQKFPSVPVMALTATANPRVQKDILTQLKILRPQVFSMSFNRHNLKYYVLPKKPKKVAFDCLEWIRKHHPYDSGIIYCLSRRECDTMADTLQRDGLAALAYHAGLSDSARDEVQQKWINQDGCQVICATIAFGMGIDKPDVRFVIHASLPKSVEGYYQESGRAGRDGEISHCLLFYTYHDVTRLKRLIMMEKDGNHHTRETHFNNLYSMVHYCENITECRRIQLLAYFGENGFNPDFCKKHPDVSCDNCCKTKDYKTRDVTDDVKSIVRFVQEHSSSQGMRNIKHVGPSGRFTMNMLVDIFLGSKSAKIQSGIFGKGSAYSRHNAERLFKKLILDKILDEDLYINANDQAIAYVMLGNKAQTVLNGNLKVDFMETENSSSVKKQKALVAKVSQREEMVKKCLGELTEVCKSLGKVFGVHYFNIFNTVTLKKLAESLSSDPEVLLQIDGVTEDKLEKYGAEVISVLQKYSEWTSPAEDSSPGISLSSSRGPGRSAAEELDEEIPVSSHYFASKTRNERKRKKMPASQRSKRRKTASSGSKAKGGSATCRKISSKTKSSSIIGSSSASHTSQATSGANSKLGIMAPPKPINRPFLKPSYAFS

Turning to `O=C1O/C(=C/Br)CCC1c1cccc2ccccc12` (stereo not drawn), the Potency result in test [1], in test [2], in test [3], in test [4], in test [5] and in test [7] was “inactive” throughout. In addition, the Potency result in [9] and in [11] was “inactive” in each case. In [6], the Potency is 11.2 µM (active). Also, the call in [8] and in test [10] was inactive.
`CCCCCCCCCCCCCCCCCC(=O)NCC(COP(=O)([O-])OCC[N+](C)(C)C)OCC` (stereo not drawn): the Potency entry in test [1], in test [2], in test [3], in [12], in test [13] and in test [14] was “inactive” each time. Further, the Potency entry in test [5], in test [7], in [9], in [11] and in [15] was “inactive” throughout. Besides, the Potency in [4] is 14.1 µM (active). Also, the call in test [8] and in test [10] was inactive.
For `O=C(O)[C@@H]1C[C@@H](C(=O)O)N1`, the Potency result in test [1], in test [2], in [3], in test [12], in test [13] and in [14] was “inactive” throughout. The Potency result in test [4], in test [5], in [7], in test [16], in test [9] and in test [11] was “inactive” each time. In addition, in test [15], the Potency entry was “inactive”. The outcome in test [8] and in test [10] was inactive.
With `CC1(C)CCC=[N+]1[O-]`, the Potency result in test [1], in test [2], in test [3], in [12], in test [13] and in test [14] was “inactive” each time. Also, the Potency result in test [4], in test [5], in test [6], in test [7], in test [16] and in test [9] was “inactive” throughout. The Potency entry in [11] and in test [15] was “inactive” throughout. Further, the result in test [8] and in [10] was inactive.
Regarding `NCCCCC(=O)O`, the Potency result in test [1], in test [2], in test [3], in test [12], in [13] and in [14] was “inactive” in each case. For the same compound, the Potency entry in test [4], in test [5], in test [6], in test [7], in test [16] and in test [9] was “inactive” in each case. The Potency entry in test [11] and in [15] was “inactive” each time. In addition, the result in test [8] and in test [10] was inactive.
As for `OC[C@H]1O[C@@H](n2cnc3c(NC4CCCCC4)ncnc32)[C@H](O)[C@@H]1O`, the Potency result in [1], in test [2], in test [3], in [12], in test [13] and in test [14] was “inactive” each time. For the same compound, the Potency result in [4], in test [5], in test [7], in test [16], in test [9] and in [17] was “inactive” in each case. Besides, the Potency result in test [11] and in test [15] was “inactive” in each case. In test [10], the result was inactive.
`CN1C2CCC1CC(OC(=O)C(O)c1ccccc1)C2` (stereo not drawn): the Potency entry in test [1], in test [2], in test [3], in test [12], in test [13] and in [14] was “inactive” each time. In addition, the Potency entry in [4], in test [5], in test [7], in [16], in test [9] and in [11] was “inactive” each time. In addition, the Potency result in test [15] was “inactive”. In addition, the outcome in test [8] and in test [10] was inactive.
In the case of `Oc1cc2c(cc1O)CN(C(=S)NCCc1ccc(Cl)cc1)CCC2`, the Potency entry in test [1], in test [2], in [3], in test [9], in test [11] and in test [15] was “inactive” throughout. The Potency in test [12] is 8.91 µM (active); in test [4], 12.6 µM (active); in [5] it was 8.91 µM (active); in [7], 8.91 µM (active). Besides, the outcome in test [10] was inactive.
